About 83,000 compounds went through this panel and 20% of them were active in at least one assay; those are over-represented in the sample as a whole.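 Method: cells in 96-well plates; compound added at one concentration; 48 h incubation; percent growth measured; values under 10 scored active.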 Values without a mark were called inactive. Active and inactive are the calls of the source.
system: HL-60(TB) leukemia; test: NCI-60 one-dose screen, 48 h (100 = growth as untreated, 0 = no growth, -100 = all killed); details: 10 µM unless noted

Row | SMILES | growth
1 | Cc1ccc2nc(COc3ccc(C(=O)NNC(=S)NCCc4ccccc4)cc3)[nH]c2c1 | 99.7%
2 | Cn1cc(NC(=O)c2cc(NC(=O)c3ccc(/C=C/c4ccccc4)cc3)cn2C)cc1C(=O)NCCCN1CCOCC1 | -37.6% (active)
3 | CCOc1ccccc1[C@H]1C(C(=O)c2ccc(Cl)cc2)C2(N[C@@H]1c1ccccc1)C(=O)Nc1ccc(Br)cc12 (stereo not given in full) | -18.4% (active)
4 | CC(=O)Nc1cccc(Nc2nccc(N[C@@H](C)c3ccccc3)n2)c1 | 5.18% (active)
5 | COc1cccc(-c2ccc(/C=N/NC(=O)c3[nH]c4ccc(Br)cc4c3-c3ccccc3)s2)c1 | -28.2% (active)
6 | CCN(CC)C(=O)N/C(N)=N/c1nc2ccccc2s1 | 52.1%
7 | Cn1cc(-c2cc(N)n3nc(-c4cn(C)c5ccc(Cl)cc45)cc3n2)c2ccccc21 | 92.5%
8 | COc1ccc2[nH]c(=O)c(CSc3ccccc3Nc3nccc(-c4ccc(C(F)(F)F)cc4)n3)cc2c1 | 1.94% (active)
9 | COc1ccc2[nH]cc(-c3nnc(N)nc3-c3c[nH]c4ncc(Br)cc34)c2c1 | 103%
10 | CNC(=O)c1cc(Oc2ccc3nc(NC(=O)Nc4cccc(OC(F)(F)F)c4)sc3c2)ccn1 | 62.7%
11 | O=C(Nc1ccc(F)c(Cl)c1)c1cc(-c2ccc(F)cc2F)ccc1O | -41.3% (active)
12 | CC(=O)Oc1ccccc1C(=O)Oc1ccc(C(=O)/C=C/c2ccncc2)cc1 | 3.04% (active)
13 | N#C/C(=C/c1ccc(Cl)cc1)c1nnc(NC(=O)c2ccc(-n3c(=O)[nH]c4ccccc4c3=O)cc2)s1 | 98.2%
14 | CCCCSc1nc(Nc2ccc(/C(C)=N/NC(N)=S)cc2)c(C#N)c(-c2ccc(OC)cc2)n1 | 92.2%
15 | Nc1cccnc1/C=N/NC(=S)NCCNC(=O)c1ccc(-n2nc(-c3ccccc3O)nc2-c2ccccc2O)cc1 | -8.62% (active)
